High-throughput results deposited in PubChem BioAssay by National Center for Advancing Translational Sciences (NCATS).
Methyltransferases = Primary Screen for Target Class Profiling of Small Molecule Inhibitors of Methyltransferases; calls only at 40 µM; 25,000 tested, 3.9% active; AID 1745853, 2022; purified enzyme, MTase-Glo SAH luminescence; hits give low values; call rule not given here
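Each enzyme was reacted with SAM and its substrate, with compounds tested once at 40 uM; SAH formed was read by MTase-Glo luminescence.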
Active calls of the source: *; i = inactive; + = active, no number; ! = not active in a repeat. This is one part of a sample in which hits are shown more often than they occur. % is scaled to controls: 0 for no effect and ±100 for the full control effect.

SMILES	Methyltransferases
Cc1ccc(C)c(N2CCN(S(=O)(=O)c3cc4[nH]c(=O)[nH]c4cc3C)CC2)c1	i
COc1ccccc1CNC(=O)C1c2c(n(C)c3ccccc23)SCC(=O)N1c1ccc(C)c(Cl)c1 (configuration not stated)	i
CCOc1cc2c(cn1)NCCN(Cc1ccncc1Cl)C2	i
CC1CCN(S(=O)(=O)c2ccc3c(ccn3CCC(=O)NCc3ccccc3Cl)c2)CC1	i
CCCNC(=O)CCc1ccnc(N2CCCC2)c1	i
Brc1c(Br)c(Br)c2n[nH]nc2c1Br	+
CCC(C)NC(=O)c1ccc2c(=O)n(C(C)C)c3n[nH]c(=O)n3c2c1 (configuration not stated)	i
O=C(Cn1nc2n(CCc3ccccc3)c(=O)c3ccccc3n2c1=O)NCc1ccc(Cl)cc1	i
Nc1ncnc2c1c(I)cn2C1OC(CO)C(O)C1O (configuration not stated)	+
Cc1cccc(CNC(=O)C(C)n2ccc3cc(S(=O)(=O)N4CCCC4)ccc32)c1 (configuration not stated)	i
C=CCn1c(=O)c2cnc(Nc3ccc(N4CCN(C)CC4)cc3)nc2n1-c1cccc(C(C)(C)O)n1	+
CCOC(=O)c1cc2n(n1)CC(C)(C(=O)NCc1ccccc1)N(CCc1ccccc1)C2=O (configuration not stated)	i
CCOC(=O)c1cc2n(n1)CC(C)(C(=O)NCCOC)N(c1ccc(Cl)cc1)C2=O (configuration not stated)	i
OC[C@H]1O[C@@H](Oc2cc(O)cc(/C=C/c3ccc(O)cc3)c2)[C@H](O)[C@@H](O)[C@@H]1O	+!
CC1(C)CC(=O)c2c(C(F)(F)F)nn(-c3ccc(C(N)=O)c(NC4CCC(OC(=O)CN)CC4)c3)c2C1 (configuration not stated)	+!
Cc1ccc(NC2=CC(=O)c3sc(C)nc3C2=O)cc1	+
Cc1cc(F)ccc1NS(=O)(=O)c1cc2c(cc1Cl)n(C)c(=O)n2C	i
O=C(c1ccc(Cl)nc1)N1CCC(C(=O)N2CCC(N3CCCC3=O)CC2)CC1	i
CCCn1c(=O)c2cc(F)ccc2n2c(SCc3ccc(F)cc3Cl)nnc12	i
OC[C@H]1O[C@@H](OC(CCCCc2ccc(O)cc2)CCc2ccc(O)cc2)[C@H](O[C@@H]2OC[C@](O)(CO)[C@H]2O)[C@@H](O)[C@@H]1O (some centres not stated)	i
CC(C)NC(=O)c1ccc2c(=O)n(C(C)C)c3nn(CC(=O)Nc4ccc(Cl)cc4)c(=O)n3c2c1	i
CCc1cc2c(cc3n2CC(C)(C(=O)NC2CCC(C)CC2)N(Cc2ccc(Cl)cc2)C3=O)s1 (configuration not stated)	i
CC1(C(=O)NC2CCCCC2)Cn2c(ccc2-c2ccco2)C(=O)N1Cc1ccccc1Cl (configuration not stated)	i
COc1ccc(-c2n[nH]n3c2nc(=O)c2ccc(C(=O)NCCCc4ccccc4)cc23)cc1	i
CNCCC(Oc1ccccc1OC)c1ccccc1 (configuration not stated)	i
SMILES	Methyltransferases
Cc1ccccc1Cn1nc2n(CCc3ccccc3)c(=O)c3ccccc3n2c1=O	i
Cn1cc(-c2cnc(Nc3ccc(F)c(Cl)c3)c3c2CCO3)cn1	i
Cc1ccc(NC(=O)c2ncn3c2C(=O)N(C2CC2)C(C)(C(=O)NCCCOC(C)C)C3)cc1F (configuration not stated)	i
Cc1ccc(Cn2c(=O)c3ccccc3n3c(CCC(=O)NCCc4c[nH]c5ccccc45)nnc23)cc1	i
Clc1ccccc1CNc1nc2c(-c3ccccc3)nnn2c2ccccc12	i
CC1CCN(S(=O)(=O)c2ccc3c(ccn3CCC(=O)NC3CCCCC3C)c2)CC1 (configuration not stated)	i
Cc1ccc(CN2CCC3(CC2)CC(c2ccccc2)C(=O)N3C)cc1F (configuration not stated)	i
CC(=O)N[C@H]1[C@H](O[C@H]2CC[C@@]3(C)C(CC[C@]4(C)C3CC=C3C5CC(C)(C)CC[C@]5(C(=O)O)C(O)C[C@]34C)C2(C)C)O[C@H](CO[C@@H]2O[C@H](C)[C@H](O)[C@H](O)[C@H]2O[C@@H]2OC[C@@H](O)[C@H](O)[C@H]2O)[C@@H](O)[C@@H]1O (some centres not stated)	i
CC1(COc2ccc3c(c2)ncn3-c2ccc3cccc(N4CCC(N)CC4)c3n2)COC1	+
Cc1sc2c(c1C)C(c1ccc(Cl)cc1)=N[C@H](CC(=O)NCCCCNC(=O)COc1cccc3c1C(=O)N([C@H]1CCC(=O)NC1=O)C3=O)c1nnc(C)n1-2	+
CC(C)(C)c1nn2c(SCC(=O)Nc3cccc(Cl)c3)nnc2[nH]c1=O	i
COc1ccc(CN2C(=O)c3ccc(-c4ccccc4)n3CC2(C)C(=O)NC2CCCCCC2)cc1 (configuration not stated)	i
Cc1ccc(COC(=O)N2CC[C@@H](CNc3ncccn3)[C@@H](F)C2)cc1	i
CCc1ccc(N2C(=O)c3cc4occc4n3CC2(C)C(=O)NC2CCCCCC2)cc1 (configuration not stated)	i
CCCn1c(=O)c2ccc(C(=O)NC(C)CC)cc2n2c(SCC(=O)Nc3ccccc3F)nnc12 (configuration not stated)	i
CC(C)OCCCn1c(=O)c2ccccc2n2c(CCC(=O)N3CCN(c4ccccc4F)CC3)nnc12	i
COc1cc2ncnc(Nc3cccc(I)c3)c2cc1OC	+
COc1ccccc1CNC(=O)CCCc1nnc2n3nc(-c4ccccc4)nc3c3ccccc3n12	i
COc1ccc(CNC(=O)CCc2nnc3n(CCc4ccccc4)c(=O)c4ccccc4n23)cc1	i
CCOc1ccc(C(=O)Cn2nc3n(C)c(=O)c4ccc(C(=O)NC5CCCCC5)cc4n3c2=O)cc1	i
C#CCN(Cc1cc2c(=O)[nH]c(C)nc2cc1Br)c1ccc(C(=O)NCc2cccnc2)cc1	i
CC(CCC1C(C(=O)O)=CC(=O)CC1(C)C)O[C@@H]1O[C@H](CO)[C@@H](O)[C@H](O)[C@H]1O (some centres not stated)	+
CC(C)n1c(=O)c2ccc(C(=O)NC3CCCCC3)cc2n2c(=O)n(Cc3ccc(F)cc3Cl)nc12	i
CCCn1c(=O)c2ccc(Cl)cc2n2c(=O)n(CC(=O)c3ccc(OC)cc3)nc12	i
COC(=O)c1cc2n(n1)CC(C)(C(=O)NC1CCCCCC1)N(c1cc(C)ccc1C)C2=O (configuration not stated)	i
Cc1ccc(Cn2c(=O)c3ccccc3n3c(-c4ccccc4C)nnc23)cc1	i
CC1(C(=O)NC2CCCCCC2)Cn2nc(-c3ccco3)cc2C(=O)N1Cc1ccccc1Cl (configuration not stated)	i
Cc1ccccc1CSc1nnc2n(CC(C)C)c(=O)c3cc(F)ccc3n12	i
O=C(Cc1ccccc1)OC[C@H]1O[C@H](O[C@H]2O[C@H](CO)[C@@H](O)[C@H](O)[C@H]2O)[C@H](O)[C@@H](O)[C@@H]1O	i
COC12CC3C(C(C)C1=CC(=O)O2)C(O)C(OC(C)=O)C1C(C)(C)C(OC(C)=O)CCC31C (configuration not stated)	i
